Compound activity deposited in PubChem by National Center for Advancing Translational Sciences (NCATS).
Only some compounds are listed: those with a hit (about 2.9% of all), similar ones and a draw of the others.
Rango release inh = inhibition of RanGTP-driven Rango-importin beta dissociation | Potency, µM (highest dose often 46.1 µM), for inactives: at the top dose activity change, negative = inhibition | 0.071% of 340,000 active | Biochemical FRET Rango-importin beta, RanGTP-induced dissociation | AID 540253 | O95149+P62826; further: potency means the concentration at half of the fitted maximal effect; % of control where 0% means no effect; nearly all actives have a fitted effect of over 45% in size
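Recombinant Rango FRET biosensor (EYFP–snurportin 1 IBB–cerulean CFP10) at 0.1 uM premixed with 0.25 uM importin beta in PBS, 1 mM DTT, 0.02% Tween-20, 0.1% BSA. Compound added 5 min; RanGTP-RCC1 (0.6 uM Ran, 2 mM GTP, 0.2 uM RCC1) then triggers release, read at 45 min.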
D3 ag = activates the human D3 dopamine receptor; P35462; D3R DiscoveRx beta-arrestin cells, luminescence, 90 min; max activation, %; 0.58% of 410,000 active; AID 652048; in the data active means max activation above about 30%; further: 0% is about no effect
Target sequence (P35462 whole entry, looked up): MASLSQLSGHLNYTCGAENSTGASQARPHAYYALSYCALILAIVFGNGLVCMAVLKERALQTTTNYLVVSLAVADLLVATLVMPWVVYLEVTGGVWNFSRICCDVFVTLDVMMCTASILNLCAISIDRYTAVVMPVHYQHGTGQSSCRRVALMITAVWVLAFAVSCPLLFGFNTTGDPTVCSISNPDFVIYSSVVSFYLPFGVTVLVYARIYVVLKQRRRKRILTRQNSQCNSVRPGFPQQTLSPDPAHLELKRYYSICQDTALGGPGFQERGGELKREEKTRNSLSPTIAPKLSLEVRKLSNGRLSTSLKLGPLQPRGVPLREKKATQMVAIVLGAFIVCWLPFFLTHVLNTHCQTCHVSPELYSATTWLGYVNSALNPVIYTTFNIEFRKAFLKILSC
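Cells at 1500/well, incubated overnight, then treated with pinned compounds (dopamine as control) for 90 min at 37 degrees C. DiscoveRx reagent added for 30 - 60 minutes at room temperature; luminescence read.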
Mm-Cpn inhibitor = blocks the Methanococcus maripaludis chaperonin Mm-Cpn. purified Mm-Cpn ATPase, ADP Transcreener TR-FRET. Potency, µM (series often up to 76.9 µM), for inactives: top-dose activity, negative = inhibition, most hits filed as inhibitors. 0.031% of 330,000 active. AID 504842; active means well fitted inhibition curve with a large enough effect; inconclusive means small, poorly fitted or top-dose-only effect; further: potency means the concentration at half of the fitted maximal effect; on the % scale 0 is the no-effect control and ±100 the full control effect; nearly all actives have a fitted effect of over 80% in size
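Reaction buffer contained 30 mM Tris pH 7.4, 100 mM KCl, 5 mM MgCl2 and 1 mM DTT. Mm-CPN (25 nM final) hydrolysed 10 uM ATP over 30 min at 37°C; ADP was read by HTRF.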
Rango-impB inh = inhibitors of Rango-importin beta complex formation; Potency, µM (highest dose often 92.2 µM), without a hit: top-dose inhibition of complex formation; Q14974; Rango CFP/YFP FRET sensor + importin beta, 45 min; 0.031% of 340,000 active;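 further: potency means the concentration at half of the fitted maximal effect; 0% = DMSO wells and 100% = buffer wells lacking importin beta; nearly all actives have a fitted effect of over 15% in size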
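Inhibition scored from the CFP 486 nm/YFP 530 nm FRET ratio 45 min after adding 0.125 microM importin beta to 50 nM Rango biosensor preincubated 5 min with compound (room temperature, PBS with DTT, Tween-20, BSA). No-importin wells as positive control.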
TSG101-PTAP inh = blocks PTAP/TSG101 interaction to inhibit HIV-1 budding | Potency, µM (top dose mostly 115 µM), without a hit: top-dose activity change, negative = inhibition, most hits filed as inhibitors | Fluorescence polarization, FITC-PTAP peptide / Tsg101 binding | 340,000 tested, under 10 active | Q99816; active means well fitted inhibition curve with a large enough effect in the main read-out, with a control signal flat, not every such curve was filed as active; inconclusive means small, poorly fitted or top-dose-only effect, or effect the other way, or a change in a side signal; inactive means no such curve, though single readings can be large or run the other way; further: potency means the concentration at half of the fitted maximal effect; % of control where 0% means no effect
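Fluorescence anisotropy tracks displacement of a FITC-tagged PTAP peptide (50 nM) from the Tsg101 binding domain (10 uM), following a 20 min room-temperature incubation at pH 7.5.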
DRD3 antagonist = blocks the human D3 dopamine receptor | 2.5% of 360,000 active | P35462 | max response, negative = inhibition, % | AID 652054 | D3R cells, DiscoveRx beta-arrestin luminescence, antagonist mode; hits give low values; in the data active means max response below about -50%; inconclusive means no clear call, values can overlap the other calls; further: on the % scale 0 is the no-effect control and ±100 the full control effect
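Cells plated overnight at 1500 cells/well, then exposed to library compounds with dopamine controls for 90 minutes at 37 degrees C. DiscoveRx reagent added for 30–60 minutes at room temperature; luminescence read, quantitative HTS format.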
* = called active by the depositor; u = inconclusive; x = not tested or not shown. Unless noted, the call rests on the fitted dose curve.

SMILES	Rango release inh	D3 ag	Mm-Cpn inhibitor	Rango-impB inh	TSG101-PTAP inh	DRD3 antagonist
FC(F)(F)c1cccc(N2CCN(Cc3ccoc3)CC2)c1	-16%	-27	-1%	0%	1%	-96*
COc1cc(CCNC(=O)c2ccccc2NC(=O)C2=C(C)OCCS2)cc(OC)c1OC	22%	11	2%	-4%	-1%	3
Cc1ccccc1C(=O)NC1CCN(Cc2ccccc2)CC1	5%	-17	-2%	0%	-2%	-16
COc1ccc(C=C(C(C)=O)C(C)=O)cc1OC	1%	2	2%	-1%	-5%	-50*
C[C@H](CO)N1C[C@H](C)[C@@H](CN(C)CC2CCCCC2)Oc2c(NC(=O)C3CC3)cccc2C1=O	-6%	-2	2%	-1%	-1%	10
CC(C)C[C@H]1CNC(=O)C(=O)N1CC1CCN(CCc2ccc(-c3ccccc3)cc2)CC1	16%	-45	x	3%	-5%	-60*
Cc1cccc(C)c1OCc1nnc(SCC(=O)NCc2ccccc2)o1	1%	38*	0%	7%	2%	12
Nc1sc(-c2ccccc2)cc1C(=O)O	x	x	-6%	x	x	x
C=CC(C)(C)c1c(O)c(CC=C(C)C)c(O)c2c(=O)c3ccc(O)c(O)c3oc12	-26%	89*	x	1%	-6%	81
N#Cc1cc2c(=O)n3ccccc3nc2n(-c2nnc(SCc3ccc(F)cc3)s2)c1=O	x	-10	x	x	x	x
O=c1nc(-c2ccccc2)c2cc(SC(F)F)ccc2[nH]1	-1%	36*	-6%	-3%	0%	3
CC(C)c1ccc(C(C)NC(=O)C2CCCC2)cc1 (stereo not given)	-7%	31*	-7%	-4%	-7%	-4
Cn1c(=O)c2c(-c3ccc(Br)cc3)n(Cc3ccc(F)cc3)cc2n(C)c1=O	x	-2	x	x	x	x
CCn1ccc(C(=O)Nc2ccccc2Cl)n1	0%	-10	-6%	2%	0%	-96*
Cc1ccc(C(=O)NCCN2CCCC2)cc1	17%	-27	2%	3%	-4%	u
CC(C)Cc1nn2c(=O)cc(COC(=O)c3ccc4c(c3)OCO4)nc2s1	x	-11	x	x	x	x
Cc1ccc(N=Cc2cc3c(cc2[N+](=O)[O-])OCO3)cc1[N+](=O)[O-]	-12%	0	x	-3%	-2%	-8
COc1ccccc1N1CCN(CCN2C(=O)C3CCCN3C2=O)CC1 (stereo not given)	-9%	-34	-1%	0%	0%	-59*
O=[N+]([O-])c1cc(Br)cc(C=Nc2ccc3c(c2)OCO3)c1O	u	-14	1%	-1%	1%	-78*
COc1ccc(C(=O)C2CCCN(Cc3ccc(C#CCCO)cc3)C2)c(OC)c1 (stereo not given)	-11%	-19	-1%	0%	-1%	-116*
Cc1cccc(C)c1N(CC(=O)Nc1cc(Cl)ccc1Oc1ccccc1)S(C)(=O)=O	0%	0	-1%	u	-3%	-54*
COc1cc(-c2ccc3oc(-c4ccsc4)c(C#CC4(O)CCCCC4)c3c2)cc(OC)c1OC	4%	36*	x	1%	-1%	77
COc1cccc(NC(=O)CCC(=O)N2Cc3ccccc3Oc3ncccc32)c1	x	-6	x	x	x	x
COc1ccc(CN2CCNC(=O)C2CC(=O)NC2CCCCCC2)c(F)c1 (stereo not given)	-13%	-25	-3%	u	-1%	-69*
Cc1ccc(S(=O)(=O)CCC(=O)OCc2nnc(-c3ccccc3Br)o2)cc1	21%	14	-1%	3%	0%	-25
SMILES	Rango release inh	D3 ag	Mm-Cpn inhibitor	Rango-impB inh	TSG101-PTAP inh	DRD3 antagonist
Cc1cccc(N(C)S(=O)(=O)c2cc3[nH]c(=O)c(=O)[nH]c3cc2C)c1	x	6	x	x	x	x
CN(C)c1ccc(C(=O)Nc2nnc(C3=COCCO3)o2)cc1	9%	-4	0%	-7%	0%	4
CCc1ccc(-c2cc(C)no2)cc1S(=O)(=O)Nc1ccc(Cl)cc1	x	2	x	x	x	x
CC(=O)c1ccc(OC2(C)CCN(Cc3cc4ccccc4[nH]3)C2)cc1 (stereo not given)	x	-20	x	x	x	-55*
CCn1c(C(=O)O)c(CC(=O)NC2CCCCCC2)c2ccccc21	-6%	7	-2%	-2%	-6%	-89*
CC1CC(C)CN(C(=O)c2cccc(S(=O)(=O)NCc3ccccc3)c2)C1 (stereo not given)	13%	-8	-1%	0%	-1%	-20
COc1ccc(-c2nc(-c3ccccc3)c(-c3ccc(F)cc3)[nH]2)c(OC)c1C	x	-15	x	x	x	x
CCCn1c(O)c(N=NC(=O)CNC(=O)/C=C/c2ccc(OC)cc2)c2ccccc21	3%	-18	2%	2%	-2%	-50*
COC(=O)C1=C(C(=O)OC)[C@@H]2N(C)c3ccccc3[C@@]23C[C@@H](CO)N(C(=O)C2CCC2)C3=N1	11%	-20	x	0%	-4%	-53*
Brc1cccc(OCCn2ccnc2)c1	-3%	-3	1%	0%	-7%	-65*
COc1ccc(Br)cc1/C=N/NC(=O)c1cc(OC)c(OC)c(OC)c1	0%	2	0%	-2%	-4%	32
O=C1C=C(c2c(O)ccc3ccccc23)c2ccccc2C1=O	16%	-9	x	0%	0%	-62*
